PubChem BioAssay (EPA / NIEHS)
Inconclusive results are not listed. Active and inactive are the calls of the source. How the source made its calls: active means hit-call score of the fitted dose curve at least 0.9, where 1 is the maximum; inconclusive means response in the unintended direction; inactive means score below 0.9.

Biological target: AR (gene 367) (UniProt P10275)
Assay: ACEA_AR_agonist_80hr: ACEA Biosciences xCELLigence Real-Time Cell Analysis on Androgen Receptor Agonism for Proliferation (AID 2283783);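 further: hits increase impedance growth signal above DMSO baseline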
Outline: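 22Rv1 human prostate cancer cells were seeded after preconditioning in assay medium and monitored overnight, then dosed in an eight-point 1:4 dilution series from 100 uM (≤0.5% DMSO). Impedance-based growth was read at 80 h, gain-of-signal versus DMSO.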

AR (gene 367), sequence (P10275 whole entry, looked up): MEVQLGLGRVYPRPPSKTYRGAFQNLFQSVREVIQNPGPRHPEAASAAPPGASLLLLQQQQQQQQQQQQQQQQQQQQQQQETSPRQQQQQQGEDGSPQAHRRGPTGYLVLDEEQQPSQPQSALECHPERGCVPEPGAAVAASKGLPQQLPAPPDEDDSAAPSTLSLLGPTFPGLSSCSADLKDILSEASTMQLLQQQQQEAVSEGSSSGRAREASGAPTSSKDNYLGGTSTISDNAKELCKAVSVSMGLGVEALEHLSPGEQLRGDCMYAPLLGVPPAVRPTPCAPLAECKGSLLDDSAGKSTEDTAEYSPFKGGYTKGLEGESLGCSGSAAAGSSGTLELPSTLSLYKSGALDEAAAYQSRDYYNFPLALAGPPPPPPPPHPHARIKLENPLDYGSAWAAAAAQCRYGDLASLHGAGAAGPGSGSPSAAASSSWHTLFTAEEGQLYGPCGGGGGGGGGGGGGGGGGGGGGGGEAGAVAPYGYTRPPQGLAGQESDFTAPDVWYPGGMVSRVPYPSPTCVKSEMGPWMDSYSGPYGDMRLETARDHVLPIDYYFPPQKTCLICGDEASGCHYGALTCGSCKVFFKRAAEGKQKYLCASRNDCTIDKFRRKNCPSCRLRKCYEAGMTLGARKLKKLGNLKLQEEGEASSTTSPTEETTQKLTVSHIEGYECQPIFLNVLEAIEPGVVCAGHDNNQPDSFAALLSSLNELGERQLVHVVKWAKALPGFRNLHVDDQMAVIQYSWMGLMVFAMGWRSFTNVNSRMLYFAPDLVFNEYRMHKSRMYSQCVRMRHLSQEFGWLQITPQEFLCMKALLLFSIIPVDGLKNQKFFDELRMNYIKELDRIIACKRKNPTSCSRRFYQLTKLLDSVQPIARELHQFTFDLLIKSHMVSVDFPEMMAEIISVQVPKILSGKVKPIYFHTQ

| Compound | outcome |
| --- | --- |
| O=C(O)c1ccccc1C(=O)OCc1ccccc1 | inactive |
| COCC(C)OCC(C)OCC(C)O (stereo not drawn) | inactive |
| CCCCCCCCN(C)CCCCCCCC | inactive |
| Cc1occc1C(=O)Nc1ccc(C(=O)N2CCC(F)(F)/C(=C\C(=O)N3CCC(N4CCCCC4)CC3)c3ccccc32)cc1 | inactive |
| NCc1cccc(C2CCN(C(=O)c3ccc(C#Cc4ccccc4F)o3)CC2)c1 | inactive |
| NC(=O)c1nc(-c2cccc(-c3cc(F)ccc3OCC(F)(F)C(F)(F)F)c2)n[nH]1 | inactive |
| CCN(Cc1cccnc1)C(=O)c1cccc(Cl)c1[C@]1(C)C(=O)N(Cc2ccc(OC)cc2OC)c2ccc(Cl)cc21 | inactive |
| COc1cc(C(=O)NC2CCN(C)CC2)ccc1Nc1ncc2c(n1)N(C1CCCC1)CC(F)(F)C(=O)N2C | inactive |
| Oc1ccc2ccccc2c1 | inactive |
| O=C(Nc1ccc(Cl)cc1)Nc1ccc(Cl)c(Cl)c1 | inactive |
| O=c1c(-c2ccc(O)cc2)coc2cc(O)cc(O)c12 | inactive |

System: not listed separately
Assay: STM_H9_NormalizedViability: Cytotoxicity Assessment at 120 hours in the Stemina devTOX quickPredict H9 human embryonic stem cell (hESC)-based Assay (AID 2283784)
Outline: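 Chemicals are tested blinded on H9 human embryonic stem cells in the pluripotent state, with medium exchanged daily. After background correction, fluorescence from CellTiter-Fluor is scaled against 0.1% DMSO wells, and decreases are scored.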

| Compound | outcome | AC50 |
| --- | --- | --- |
| CN1C(=O)CC[C@H]1c1cccnc1 | inactive | – |
| CCCCCCCCOC(=O)c1cc(O)c(O)c(O)c1 | – | 2.44 µM (active) |
| CO[C@H]1/C=C/O[C@@]2(C)Oc3c(C)c(O)c4c(O)c(c(/C=N/N5CCN(C)CC5)c(O)c4c3C2=O)NC(=O)/C(C)=C\C=C\[C@H](C)[C@H](O)[C@@H](C)[C@@H](O)[C@@H](C)[C@H](OC(C)=O)[C@@H]1C | inactive | – |
| CCOC(=O)O[C@H](C)OC(=O)c1ccc2c(c1)cc(C(=O)NC1CCN(C(C)C)CC1)n2Cc1cc(-c2ccc(Cl)s2)on1 | inactive | – |
| CCCCCCCCN(C)CCCCCCCC | inactive | – |
| Clc1cc(Cl)c2c(c1)N=C1CCCCCN1C2 | inactive | – |
| COc1cccc([C@H](O)C2CCN(CCc3ccc(F)cc3)CC2)c1OC | inactive | – |
| CCCCOC(=O)c1ccc(O)cc1 | inactive | – |
| NC(=O)c1nc(-c2cccc(-c3cc(F)ccc3OCC(F)(F)C(F)(F)F)c2)n[nH]1 | – | 0.683 µM (active) |
| CC(=O)N1CCN(c2ccc(OC[C@H]3CO[C@](Cn4ccnc4)(c4ccc(Cl)cc4Cl)O3)cc2)CC1 | inactive | – |
| CCCCCCCCCCCC[N+](C)(C)C | – | 8.63 µM (active) |
| CC(C)(C)c1cc(/C=C2\SC(N)=NC2=O)cc(C(C)(C)C)c1O | inactive | – |
| COc1cc(C(=O)NC2CCN(C)CC2)ccc1Nc1ncc2c(n1)N(C1CCCC1)CC(F)(F)C(=O)N2C | – | 0.0449 µM (active) |
| OCCO | inactive | – |
| Cc1cn([C@H]2C[C@H](N=[N+]=[N-])[C@@H](CO)O2)c(=O)[nH]c1=O | inactive | – |
| O=C(Nc1ccc(Cl)cc1)Nc1ccc(Cl)c(Cl)c1 | inactive | – |
| COc1ccc2cc(S(=O)(=O)N[C@H](CC(=O)N[C@H](Cc3ccc(CN4[C@H](C)CCC[C@@H]4C)cc3)C(=O)N(C)C(C)C)c3ccc4c(c3)OCO4)ccc2c1 | – | 18.9 µM (active) |
| CN(C)C(=O)C1(N2CCCCC2)CCN(CC[C@@]2(c3ccc(Cl)c(Cl)c3)CN(C(=O)c3ccccc3)CCO2)CC1 | – | 9.2 µM (active) |
| CN1C(=O)N(c2ccccc2Br)Cc2cnc(Nc3ccc4c(c3)OCC(CO)O4)nc21 (stereo not drawn) | – | 1.81 µM (active) |
| CN(C)c1ccc(C(=C2C=CC(=[N+](C)C)C=C2)c2ccc(N(C)C)cc2)cc1 | – | 0.767 µM (active) |
| CN(C[C@@H](CC[N+]12CCC(C3CCCCC3)(CC1)CC2)c1ccc(Cl)c(Cl)c1)C(=O)c1cc(C(F)(F)F)cc(C(F)(F)F)c1 | – | 16.4 µM (active) |
| O=c1c(-c2ccc(O)cc2)coc2cc(O)cc(O)c12 | – | 83.2 µM (active) |

Biological target: AR (gene 367) (UniProt P10275)
Assay: ACEA_AR_antagonist_80hr: ACEA Biosciences xCELLigence Real-Time Cell Analysis on Androgen Receptor Antagonism for Proliferation (AID 2283787);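 further: hits lower the impedance growth signal relative to DMSO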
Outline: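 Impedance readout (RT-CES), 80 h post-dose; loss-of-signal vs DMSO baseline. 22Rv1 cells in assay medium. Compounds: 8-pt 1:4 series, max 100 uM final, up to 0.5% DMSO; n = 2.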

| Compound | outcome | AC50 |
| --- | --- | --- |
| O=C(O)c1ccccc1C(=O)OCc1ccccc1 | inactive | – |
| COCC(C)OCC(C)OCC(C)O (stereo not drawn) | inactive | – |
| CCCCCCCCN(C)CCCCCCCC | inactive | – |
| Cc1occc1C(=O)Nc1ccc(C(=O)N2CCC(F)(F)/C(=C\C(=O)N3CCC(N4CCCCC4)CC3)c3ccccc32)cc1 | – | 42.3 µM (active) |
| CCCCOC(=O)c1ccc(O)cc1 | – | 67.9 µM (active) |
| NCc1cccc(C2CCN(C(=O)c3ccc(C#Cc4ccccc4F)o3)CC2)c1 | – | 23.5 µM (active) |
| NC(=O)c1nc(-c2cccc(-c3cc(F)ccc3OCC(F)(F)C(F)(F)F)c2)n[nH]1 | – | 18.4 µM (active) |
| CCN(Cc1cccnc1)C(=O)c1cccc(Cl)c1[C@]1(C)C(=O)N(Cc2ccc(OC)cc2OC)c2ccc(Cl)cc21 | – | 32 µM (active) |
| COc1cc(C(=O)NC2CCN(C)CC2)ccc1Nc1ncc2c(n1)N(C1CCCC1)CC(F)(F)C(=O)N2C | – | 0.0058 µM (active) |
| Oc1ccc2ccccc2c1 | inactive | – |
| CCCCCCCCCC(=O)O | inactive | – |
| Cc1ccc(C(C)C)cc1 | inactive | – |
| OCCO | inactive | – |
| Cc1cc(F)ccc1-c1cc(N2CC[C@@H](O)[C@H]2CO)ncc1N(C)C(=O)C(C)(C)c1cc(C(F)(F)F)cc(C(F)(F)F)c1 | – | 6.76 µM (active) |
| O=C(Nc1ccc(Cl)cc1)Nc1ccc(Cl)c(Cl)c1 | – | 5.97 µM (active) |
| O=C(O)Cn1c(=O)n(Cc2ccc(Br)cc2F)c(=O)c2ccc(Cl)cc21 | inactive | – |
| CN(C)C(=O)C1(N2CCCCC2)CCN(CC[C@@]2(c3ccc(Cl)c(Cl)c3)CN(C(=O)c3ccccc3)CCO2)CC1 | – | 13.6 µM (active) |
| CN(C)c1ccc(C(=C2C=CC(=[N+](C)C)C=C2)c2ccc(N(C)C)cc2)cc1 | – | 0.167 µM (active) |
| CN(C[C@@H](CC[N+]12CCC(C3CCCCC3)(CC1)CC2)c1ccc(Cl)c(Cl)c1)C(=O)c1cc(C(F)(F)F)cc(C(F)(F)F)c1 | – | 7.24 µM (active) |
| O=c1c(-c2ccc(O)cc2)coc2cc(O)cc(O)c12 | – | 65.1 µM (active) |
